Screening data from PubChem BioAssay.
Most compounds without a hit are left out; they make up all but 18% or so of the library.
CtBP-E1A inh = qHTS Assay for Inhibitors of the CtBP/E1A Interaction; AlphaScreen GST-E1A/His-CtBP binding, 1536-well; stronger effect = lower value; CtBP / adenovirus E1A interaction (AlphaScreen); hit rate 0.49% among 340,000; activity change, % (test concentration not listed); AID 651724, 2012; in the data active = activity change below about -65%; inconclusive = mostly about -30% to -63%
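Steps: dispense buffer (Tris pH 8.0, NaCl 300 mM, TCEP 1 mM, BSA, Tween 20); add 5X protein mix (GST-E1A, His-CtBP, 125 nM each); pin 23 nL compound; 2 h at 37 °C, dark; add 5X beads (50 ug/mL); 1 h; read.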
IL1B secr inh = qHTS for Inhibitors of Inflammasome Signaling: IL-1-beta AlphaLISA Primary Screen | THP-1 LPS/ATP IL-1B secretion, AlphaLISA, 16 h; stronger effect = lower value | activity change, % at 57.5 µM | hit rate 4.7% among 360,000; in the data active = activity change below about -50%; inconclusive = mostly about -30% to -49%
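THP-1 cells pretreated 1 hr with compounds (up to 57.5 uM final), then stimulated with LPS (250 ng/mL final) plus ATP (1.25 mM final); secreted IL-1B measured by AlphaLISA after 16 hr, decreased signal indicating inhibition.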
DT40 TDP1 CPT = qHTS for Inhibitors of human tyrosyl-DNA phosphodiesterase 1 (TDP1): qHTS in cells in presence of CPT; chicken DT40 Tdp1-/-;hTDP1 cells + 20 nM CPT, ATP luminescence, 48 h; Potency, µM (titrated, usually from 46.2 µM), for inactives: at the top dose activity change, negative = growth inhibition, actives largely listed as inhibitors; hit rate 12% among 420,000; also: potency is read from the fitted curve at half-maximal effect; nearly all actives have a fitted effect of over 55% in size
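Chicken DT40 Tdp1-/- cells stably complemented with human TDP1 were seeded at 400 cells/well in medium containing 20 nM camptothecin, exposed to pin-transferred compounds, and grown at 37 °C for at least 48 hr. Viability was read as ATP luminescence.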
Six1-Eya2 blk = qHTS Assay for Inhibitors of the Six1/Eya2 Interaction | Homeobox protein SIX1 (Homo sapiens) + Protein phosphatase EYA2 (Homo sapiens), … | AlphaScreen GST-Six1/His-Eya2 binding, biochemical; stronger effect = lower value | activity change, % (no concentration beside the values) | hit rate 0.56% among 360,000 | AID 651725, 2012; in the data active = activity change below about -65%; inconclusive = mostly about -30% to -63%
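GST-Six1 + His-Eya2 (5X stock: 250/500 nM); Tris pH 8.0, 300 mM NaCl, 0.05% BSA, 0.02% Tween 20; GSH donor/Ni acceptor beads; 1 h 37 °C dark; AlphaScreen readout.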
TDP1 block = qHTS Assay for Inhibitors of Tyrosyl-DNA Phosphodiesterase (TDP1) | AID 485290, 2010 | Tyrosyl-DNA phosphodiesterase 1 (Homo sapiens), Q9NUW8 | Potency, µM (highest dose often 130 µM), without a hit: top-dose activity change, negative = inhibition, most hits filed as inhibitors | recombinant TDP1, AlphaScreen DNA substrate cleavage | hit rate 0.28% among 350,000; also: potency is read from the fitted curve at half-maximal effect; nearly all actives have a fitted effect of over 40% in size
Target sequence (Q9NUW8 whole entry, looked up): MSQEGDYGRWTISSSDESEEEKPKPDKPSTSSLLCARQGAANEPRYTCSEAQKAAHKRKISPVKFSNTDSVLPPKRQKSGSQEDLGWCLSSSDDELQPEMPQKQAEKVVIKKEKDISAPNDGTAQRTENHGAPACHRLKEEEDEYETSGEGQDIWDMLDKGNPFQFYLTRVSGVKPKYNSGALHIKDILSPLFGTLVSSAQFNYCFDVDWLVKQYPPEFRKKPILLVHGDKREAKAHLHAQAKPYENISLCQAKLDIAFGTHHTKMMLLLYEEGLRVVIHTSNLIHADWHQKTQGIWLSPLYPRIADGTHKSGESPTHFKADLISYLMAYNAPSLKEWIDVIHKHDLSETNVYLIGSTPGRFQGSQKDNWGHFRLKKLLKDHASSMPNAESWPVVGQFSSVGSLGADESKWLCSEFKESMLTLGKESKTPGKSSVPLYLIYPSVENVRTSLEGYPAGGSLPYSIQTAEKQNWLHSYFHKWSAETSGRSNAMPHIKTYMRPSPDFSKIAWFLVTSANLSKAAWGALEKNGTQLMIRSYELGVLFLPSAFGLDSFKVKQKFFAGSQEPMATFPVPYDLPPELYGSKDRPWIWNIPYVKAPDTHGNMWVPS
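Here, a 5' biotin and 3' phosphotyrosine-FITC DNA oligonucleotide reports Tdp1 activity: intact substrate bridges AlphaScreen beads, while cleavage leaves a 3' phosphate and drops signal. All incubations at room temperature.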
DT40 TDP1 no CPT = qHTS for Inhibitors of human tyrosyl-DNA phosphodiesterase 1 (TDP1): qHTS in cells in absence of CPT; hit rate 15% among 420,000; DT40 Tdp1-/- hTDP1 cells, no CPT, ATP luminescence, 48 h; Potency, µM (series often up to 46.2 µM), without a hit: top-dose activity change, negative = growth inhibition, most hits filed as inhibitors; AID 686978, 2013; also: potency is read from the fitted curve at half-maximal effect; nearly all actives have a fitted effect of over 55% in size
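Luminescent ATP content (CellTiter-Glo) served as the growth readout. Knockout chicken DT40 cells expressing human TDP1 were exposed to compounds without camptothecin for a minimum 48 hr at 37 °C.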
* marks the source's active call; other numbers are inactive results; ? = inconclusive; . = no result given; [ ] = remark or other dose. Unless noted, calls follow the shape of the dose curve; as a rule, active = well fitted curve in the direction sought with a large enough effect; inconclusive = small, poorly fitted or top-dose-only effect, or another doubt; inactive = no such curve, though single readings can be large; an effect the other way counts as inactive or inconclusive. % is scaled to controls: 0 for no effect and ±100 for the full control effect.

SMILES	CtBP-E1A inh	IL1B secr inh	DT40 TDP1 CPT	Six1-Eya2 blk	TDP1 block	DT40 TDP1 no CPT
CC1CCc2nc3ncn(Cc4ccccc4C#N)c(=O)c3cc2C1 (centres undefined)	.	.	?	.	8.9%	?
Oc1ccc(Nc2ccnc3cc(Cl)ccc23)cc1	-16.1	-74.0*	?	-21.7	5.5%	20.6µM*
CCC/C=C/c1ccc(CN2C(C)C(=O)N(Cc3cn(Cc4ccco4)nn3)CCS2(=O)=O)cc1 (centres undefined)	?	?	?	-19.0	.	?
O=c1c(=Nc2ccccc2O)c(=O)c2ccccc12	.	-16.3	7.31µM*	15.0	0.6%	11.6µM*
COc1ccc(Cn2c(C3CCCCC3)nc3c(c(=O)c4ccccc4n3C)c2=O)cc1	.	19.5	?	2.8	-1.2%	16.4µM*
O=C(Nc1cccc(S(=O)(=O)N2CCCCCC2)c1)c1ccc(Cl)nc1	?	?	18.4µM*	?	-5.0%	14.6µM*
CCc1ccc(OCCSc2nc(-c3cccc(C)c3)nc3cc(=O)[nH]n23)cc1	.	.	23.1µM*	.	2.6%	?
COc1cnc(-c2ccccn2)nc1Sc1ccc(F)cc1	-72.5*	1.1	0.581µM*	?	8.8%	0.517µM*
Cc1sc2nc(CSc3nc4ccccc4s3)[nH]c(=O)c2c1C	.	.	.	.	2.6%	.
CC1(C(=O)Nc2ccc(Cl)c(C(F)(F)F)c2)Cc2c(-c3ccc(C(N)=O)cc3)ccnc2O1 (centres undefined)	?	23.0	18.4µM*	?	.	14.6µM*
COc1ccc(OC)c(NC(=O)CCc2c(C)nc3c(-c4ccccc4)c(C)nn3c2C)c1	.	.	?	.	8.1%	20.6µM*
O=C(Nc1ccc(-c2nc3ccccc3s2)cc1)c1cc(-n2cnnc2)ccc1Cl	-2.8	-84.0*	23.1µM*	-21.5	0.0%	13µM*
COC(=O)C(C)Sc1nc2c(c(=O)n1-c1ccccc1)SCC2 (centres undefined)	0.2	36.8	-10.8%	-1.6	5.2%	-22.7%
C[C@H]1CN([C@@H](C)CO)C(=O)c2cccc(NS(=O)(=O)c3ccc(F)cc3)c2O[C@H]1CN(C)Cc1ccc(Cl)c(Cl)c1	-2.7	?	?	4.6	4.1%	?
O=C(CCc1c[nH]c2ccccc12)N1CCN(c2ccc(F)cc2)CC1	3.8	-6.0	-27.5%	-7.5	5.1%	?
Cc1c(CCC(C)C)c(=O)n2c([nH]c3ccccc32)c1C#N	20.7	18.6	?	3.2	-2.0%	5.8µM*
Cc1cccnc1CCNC(=O)CC1C(=O)NCCN1CC1CCCCC1 (centres undefined)	-19.0	-2.7	-15.6%	2.0	1.2%	1.8%
Cc1c(C(=O)N/N=C/c2c(O)ccc3ccccc23)nnn1-c1nonc1N	-0.3	139.0	5.8µM*	3.6	1.6%	3.66µM*
CCN(CC)C(=O)c1sc(NC(=O)C2c3ccccc3Oc3ccccc32)c(C(=O)OC(C)C)c1C	.	.	?	.	0.0%	0.116µM*
CC12CS(=O)(=O)CC1SC(=S)N2Cc1ccccc1 (centres undefined)	-10.3	-5.1	-0.3%	-3.6	4.6%	-4.6%
COc1ccc(NC(=O)c2c([N+](=O)[O-])c(C(C)(C)C)nn2C)cc1	-9.3	-54.4*	?	13.5	4.8%	?
Cc1ccc(S(=O)(=O)N2CCN(c3nc(-c4cncs4)nc4ccccc34)CC2)cc1	.	.	10µM*	.	1.5%	7.08µM*
COc1ccc(-n2c(C)cc(/C=C(\C#N)C(=O)NCc3ccco3)c2C)cc1	-0.2	16.3	20.2%	7.4	0.0%	12.4%
